USP30 block = inhibitors of human USP30 deubiquitinase. purified USP30, Ub-rhodamine cleavage fluorescence. inhibition, % at 25 µM. 5.3% of 47,000 active
OTUD3 block = inhibitors of human OTUD3 deubiquitinase; OTU domain-containing protein 3 (Homo sapiens), Q5T2D3; purified OTUD3, Ub-rhodamine fluorescence, 2 h; inhibition, % at 25 µM; 0.7% of 47,000 active
Target sequence (Q5T2D3 whole entry, looked up, the tested form may be a part): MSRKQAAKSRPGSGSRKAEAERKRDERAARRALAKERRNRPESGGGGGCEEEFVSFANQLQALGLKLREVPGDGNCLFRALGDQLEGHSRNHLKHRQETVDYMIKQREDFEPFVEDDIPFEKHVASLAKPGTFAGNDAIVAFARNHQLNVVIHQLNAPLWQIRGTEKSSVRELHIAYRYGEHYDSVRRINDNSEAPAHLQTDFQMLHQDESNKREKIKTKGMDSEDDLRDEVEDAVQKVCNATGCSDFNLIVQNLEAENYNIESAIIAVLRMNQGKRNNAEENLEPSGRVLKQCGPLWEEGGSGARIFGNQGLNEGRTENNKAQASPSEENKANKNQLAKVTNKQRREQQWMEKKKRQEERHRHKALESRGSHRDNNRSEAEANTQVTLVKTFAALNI
USP17 inh = inhibitors of human USP17 deubiquitinase; Ubiquitin carboxyl-terminal hydrolase 17-like protein 5 (Homo sapiens), A8MUK1; purified USP17, Ub-rhodamine cleavage fluorescence, 3 h; inhibition, % at 50 µM; 6.5% of 47,000 active
USP28 block = inhibitors of human USP28 deubiquitinase; 3% of 47,000 active; purified USP28, Ub-rhodamine cleavage fluorescence, 30 min; inhibition, % at 25 µM; Ubiquitin carboxyl-terminal hydrolase 28 (Homo sapiens), Q96RU2
* hit, by the source's call; i = inactive; · = no result given. Hits are enriched below; roughly 11% of the tested compounds scored in any of these assays. Rule as the data show it: active = inhibition above about 30%; inactive = the rest.

SMILES	USP30 block	OTUD3 block	USP17 inh	USP28 block
CN(C)C(=O)c1ccc(OC2CCN(C(=O)c3ccc(F)cc3)CC2)nc1	-48	2	12	3
CC1=C(c2ccc(F)cc2)S(=O)(=O)N=C1Nc1cc(C)cc(C)c1	19	2	9	6
CC(=O)N1CCN(Cc2cnn(-c3ccc(F)cc3)c2)CC1C(N)=O (centres undefined)	-10	-4	-4	-7
COc1ccc(OC)c(NC(=O)Cn2c(=O)n(CC3CCC(C(=O)NCCc4ccccc4)CC3)c(=O)c3ccccc32)c1 (centres undefined)	36*	93*	39*	23
N#Cc1cccc(CN2CCc3nc4ccccc4n3CC2)c1	-1	0	-4	-1
Cc1c(-c2nnc(-c3ccccc3Cl)o2)nnn1-c1ccccc1	81*	6	3	35*
CC(C)C(=O)Nc1nc2ccc(CCC(=O)NCc3ccc4c(c3)OCO4)cc2s1	38*	18	24	23
O=C1CC(c2noc(-c3ccccn3)n2)CN1c1cccc(F)c1 (centres undefined)	32*	18	16	16
CC(C)(C)C(=O)C1C2C(=O)N(Cc3ccccc3)C(=O)C2C2c3ccccc3C=CN12 (centres undefined)	-95	-20	56*	-12
Cc1noc(C)c1S(=O)(=O)NCc1ccc2c(c1)N(C(=O)c1ccccc1)CC2	-15	-7	-17	-2
Cc1ccc(C)c(NC(=O)COC(=O)C(Cc2c[nH]c3ccccc23)NC(=O)c2ccccc2Cl)c1 (centres undefined)	13	15	20	15
Cc1cccc(N(Cc2nc3nc(C)cc(C)n3n2)C(=O)COc2ccccc2)c1	14	13	8	6
O=C(Nc1ccc2c(c1)OCCO2)c1cnc(N2CCOCC2)nc1	-7	-3	-9	42*
CNC(=O)N1CCN(c2nn3c(NC(C)(C)C)c(-c4ccccc4C)nc3s2)CC1	0	0	-15	-3
Cc1nc(-c2ccccc2)sc1C(=O)NCc1ccc2c(c1)OCO2	21	0	0	6
CSc1cccc(C(=O)Nc2sc3c(c2C(N)=O)CCC(C)C3)c1 (centres undefined)	3	-4	6	-4
O=C(Cn1c(=O)c2c(ncn2C2CCCC2)n(Cc2ccccc2)c1=O)NCC1CCCO1 (centres undefined)	-28	-4	-4	-12
O=C(Nc1cnn(-c2ncncc2N2CCCCC2)c1)C1CC1	24	13	-1	11
Cc1cc(C)n(-c2nc3c(c(=O)n2CC(=O)Nc2ccccc2C)CCC3)n1	-8	-3	-11	-2
O=C1N(Cc2ccc(F)cc2)CCN1c1ccc2c(c1)OCO2	20	12	11	48*
O=C(NCc1ccccn1)c1nc[nH]c1C(=O)NCc1ccc(C(F)(F)F)cc1	27	10	16	21
COc1ccc2oc(C(=O)Nc3ccc4ccccc4n3)c(C)c2c1	-76	-5	32*	-11
COc1ccc(CC(=O)NCc2cc(-c3ccc(Cl)cc3)on2)cc1	13	5	16	-2
CCCc1noc(-c2ccc(-n3ncc(C(=O)N4CCN(C)CC4)c3C)nc2)n1	30*	16	7	11
Cc1cc(N2CCC(NC(=O)NCc3ccc(F)cc3)C2=O)ccc1F (centres undefined)	12	8	70*	3
SMILES	USP30 block	OTUD3 block	USP17 inh	USP28 block
COc1ccc(CNCc2c(C(=O)O)n(Cc3ccc(F)cc3Cl)c3cc(C)ccc23)cc1	63*	13	57*	28
COc1cc(O)c2c(c1O)C(=O)c1cc(C)ncc1C2=O	-35	-17	43*	2
O=C(NC1CCCc2ccccc21)c1cnn(-c2ccccc2)c1-n1cccc1 (centres undefined)	32*	18	13	16
CCCCc1nc2sc3c(SCC(N)=O)ncnc3c2c2c1CCC2	23	12	18	36*
O=C(c1cc(Cl)cc(Cl)c1)N1CC(c2nc(-c3cccnc3)no2)C1	30*	12	2	10
CCN1C(=O)c2cc(NC(=O)c3ccc(F)cc3)ccc2Oc2ccccc21	23	14	14	45*
O=C(OCc1cnc(Cl)s1)c1ccc([N+](=O)[O-])cc1	3	3	-3	41*
Cc1cc(NC(=O)Cn2cnc3c(oc4ccccc43)c2=O)no1	·	1	72*	·
Cc1ccc(CNC(=O)CCC(=O)NCc2ccc3c(c2)OCO3)o1	20	4	38*	6
CC(=O)c1cccc(NC(=O)c2ccc3noc(-c4ccc(F)cc4)c3c2)c1	41*	21	0	9
Cn1c(CCNC(=O)c2ccco2)nc2cc([N+](=O)[O-])ccc21	27	16	-4	12
C=C1C=C(CCC(=O)O)C(=O)OC1/C=C/C=C/C (centres undefined)	80*	96*	101*	99*
CCOCC(=O)N1CCC2(CCC(c3cccnc3)c3ccccc32)CC1 (centres undefined)	-18	-1	-20	-10
FC(F)(F)c1cc(C(F)(F)F)c2ccc(N3CCC4(CC3)OCCO4)nc2n1	30	2	30*	-1
COCCCNC(=O)COc1c(-c2ccc(OC)cc2)oc2ccccc2c1=O	49*	19	23	18
CCc1ccc2c(CN3CCN(c4ccccc4)CC3)cc(=O)oc2c1	7	-4	0	3
COc1ccc(C)cc1NC(=O)CSc1nc(C)nc2c1oc1ccccc12	28	13	52*	9
Cc1cc2nc(NCCCN3CCCC3=O)c3ccccc3n2n1	-1	-6	-17	-12
CN(C)CCNC(=O)c1ccn(-c2ccc3ccccn23)n1	i	-186	-192	-219
O=C(COC(=O)c1n[nH]c2ccccc12)Nc1ccc(N2CCCCC2)cc1	38*	-7	59*	25
COc1ccccc1NS(=O)(=O)c1ccc(NC(=O)Cc2ccc(Cl)cc2)cc1	3	-3	45*	9
COc1ccc(C(=O)CSc2nnc(COc3c(C)cccc3C)n2C)cc1OC	10	-2	25	-1
N#Cc1ccc(CC(C(=O)Nc2ccc3c(c2)OCO3)C(=O)c2ccccc2)cc1 (centres undefined)	35*	18	13	15
CC1(C(=O)NC2CCCC2)CCC(=O)N1c1cccc(F)c1 (centres undefined)	22	1	-1	6
O=C(CCCCCn1c(=O)[nH]c2ccccc2c1=O)NCCc1ccc(Cl)cc1	22	8	16	8
O=C(c1scc2c1CCCC2)N1CCN(c2ccccc2O)CC1	6	-6	0	4
Cc1ccc(Cn2nc(C)c(C(=O)N3c4ccccc4CCC3C)c2C)cc1 (centres undefined)	-1	-6	0	-4
CCOc1ccc(NC(=O)CN2C(=O)CC(c3ccco3)Sc3ccccc32)cc1 (centres undefined)	-21	20	0	9
CCOC(=O)c1cnc(Nc2ccccc2OC)c2ccccc12	-93	-23	8	-25
